In PubChem BioAssay (NCATS) one finds activation and Potency data, which are given here for 26 compounds.

Records with an inconclusive call do not appear. A number with no mark means an inactive call. Activity calls are given as the source filed them. The call rests on the fitted dose curve; in most records, active means well fitted curve in the direction sought with a large enough effect; inconclusive means small, poorly fitted or top-dose-only effect, or another doubt; inactive means no such curve, though single readings can be large; an effect the other way counts as inactive or inconclusive.

The target of assay [1] is Cellular tumor antigen p53 (Homo sapiens) (UniProt P04637). The assay can be described thus: Primary qHTS for small molecule compounds that upregulate eGFP-tagged delta133p53alpha (in N-terminal) cells. (AID 2060322). Further: nearly all actives have a fitted effect of over 75% in size. Further: potency means the concentration at half of the fitted maximal effect.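 On activation: 0% = DMSO vehicle and 100% = reference activator.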 The following applies: NCI-H358 eGFP-delta133p53alpha fluorescence, 24 h; activation: stronger effect = higher value. An outline of the steps: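 NCI-H358 cells pre-induced 24 h with 10 ng/ml doxycycline to express N-terminal eGFP-delta133p53alpha, then dosed 24 h at 37C without doxycycline; fixed, Hoechst-stained, GFP intensity by laser scanning cytometry, normalized to DMSO (0%) and 57.5 uM 5-azacytidine (100%).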
For orientation: qHTS replaces the single test concentration by a dilution series.

The target in assay [2] is Aldehyde dehydrogenase, mitochondrial (Homo sapiens) (UniProt P05091). The assay can be described thus: qHTS for Inhibitors of the Aldehyde Dehydrogenase Family (ALDH2) Primary screen (AID 2061308).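 Further: plate controls were vehicle for no effect and reference inhibitor for full effect; nearly all actives have a fitted effect of over 55% in size.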 To be noted: ALDH2 enzyme inhibition qHTS, 1536-well; series mostly up to 56 µM.
The target of assay [3] is Retinaldehyde dehydrogenase 3 (Homo sapiens) (UniProt P47895). The experiment in a line: qHTS for Inhibitors of the Aldehyde Dehydrogenase Family (ALDH1A3) Primary screen (AID 2061315).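 Further: plate controls were DMSO vehicle for no effect and reference inhibitor for full effect.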 To be noted: ALDH inhibition qHTS; series mostly up to 56 µM.

Sequence of Cellular tumor antigen p53 (Homo sapiens) (P04637 whole entry, looked up): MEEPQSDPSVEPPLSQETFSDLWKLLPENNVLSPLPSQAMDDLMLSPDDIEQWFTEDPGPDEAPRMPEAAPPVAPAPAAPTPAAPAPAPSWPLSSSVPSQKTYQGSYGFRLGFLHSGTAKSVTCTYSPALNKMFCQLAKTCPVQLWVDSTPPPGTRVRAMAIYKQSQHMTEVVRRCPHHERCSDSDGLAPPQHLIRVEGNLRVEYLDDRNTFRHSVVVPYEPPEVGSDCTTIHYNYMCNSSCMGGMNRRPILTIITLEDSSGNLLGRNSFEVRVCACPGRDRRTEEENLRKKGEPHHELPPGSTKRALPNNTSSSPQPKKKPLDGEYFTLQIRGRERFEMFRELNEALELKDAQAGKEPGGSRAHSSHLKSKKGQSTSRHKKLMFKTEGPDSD

As for `O=S(=O)(O)c1ccc(Nc2ncnc3c2ncn3[C@@H]2O[C@H](CO)[C@@H](O)[C@H]2O)cc1`, the activation in assay [1] is -3%. Further, the Potency entry in assay [2] and in assay [3] was “inactive” in each case.
On to `CC1(C)CC[C@]2(C(=O)O[C@@H]3O[C@H](CO)[C@@H](O)[C@H](O)[C@H]3O)CC[C@]3(C)C(=CCC4[C@@]5(C)C[C@@H](O)[C@H](O)[C@](C)(C(=O)O)C5CC[C@]43C)C2C1O` (stereo partly drawn), for which the activation in assay [1] is -2.68%. Moreover, the Potency result in assay [2] and in assay [3] was “inactive” each time.
With `C/C=C/c1cc(OC)c2c(c1)[C@@H](C)[C@@H](c1ccc(O)c(OC)c1)O2`, in assay [1], the activation is -16%. In addition, the Potency entry in assay [2] and in assay [3] was “inactive” each time.
Take `O=C(Cc1ccc(Cl)cc1)Nc1cnccc1C(=O)O`: the activation in assay [1] was -12.3%. Moreover, the Potency entry in assay [2] and in assay [3] was “inactive” throughout.
As for `C/C=C(\C)C(=O)OC1C2(O)CC3=C4CC(=O)OC(c5ccoc5)C4(C)CCC3C(C)(C2=O)C(C(OC(C)=O)C(=O)OC)C1(C)C` (stereo not drawn), the activation in assay [1] was -7.63%. The Potency result in assay [2] and in assay [3] was “inactive” in each case.
As for `CC1(C)CC[C@]2(C(=O)O[C@@H]3O[C@H](CO)[C@@H](O)[C@H](O)[C@H]3O)CC[C@]3(C)C(=CCC4[C@@]5(C)CC[C@H](O[C@@H]6O[C@H](C(=O)O)[C@@H](O[C@@H]7O[C@H](CO)[C@@H](O)[C@H](O)[C@H]7O)[C@H](O)[C@H]6O)C(C)(C)C5CC[C@]43C)C2C1` (stereo partly drawn), the activation in assay [1] was -26.7%. Moreover, the Potency entry in assay [2] and in assay [3] was “inactive” in each case.
Consider `CCN1CCN(Cc2ccc(NC(=O)c3ccc(C)c(Oc4ccnc5[nH]ccc45)c3)cc2C(F)(F)F)CC1`, for which the Potency in assay [1] is 14.8 µM (active). Moreover, the Potency entry in assay [2] and in assay [3] was “inactive” throughout.
`CC(C)(C)[C@H](NC(=O)c1ccc(N)c(Cl)c1)C(=O)N1CCC[C@H]1C(=O)N[C@H](C#N)CC(=O)O`: the activation in assay [1] was -7%. In addition, the Potency result in assay [2] and in assay [3] was “inactive” throughout.
On to `NC[C@H]1CCC[C@@H](CNC(=O)[C@@H](Cc2c[nH]c3ccccc23)NC(=O)N2CCC3(C=Cc4ccccc43)CC2)C1`, for which the activation in assay [1] is 3%. Further, the Potency entry in assay [2] and in assay [3] was “inactive” in each case.
On to `COC(=O)C[C@H]1C(C)(C)[C@H](OC(=O)C(C)C)C2CC3=C4CC(=O)O[C@@H](c5ccoc5)[C@]4(C)CCC3[C@@]1(C)C2=O` (stereo partly drawn), for which the activation in assay [1] was 11.6%. The Potency result in assay [2] and in assay [3] was “inactive” each time.
For `COc1cc(CCCO)ccc1O[C@@H]1O[C@H](CO)[C@@H](O)[C@H](O)[C@H]1O`, the activation in assay [1] was -16.1%. The Potency result in assay [2] and in assay [3] was “inactive” in each case.
Regarding `CCS(=O)(=O)N1CC(CC#N)(n2cc(-c3ncnc4[nH]ccc34)cn2)C1`, in assay [1], the activation is 4.89%. Besides, the Potency entry in assay [2] and in assay [3] was “inactive” throughout.
For `CC1OC(OC2C(C)OC(OC3C(OC(=O)/C=C/c4ccc(O)cc4)C(CO)OC(OC4(COC(=O)/C=C/c5ccc(O)cc5)OC(CO)C(O)C4O)C3OC3OCC(O)(CO)C3O)C(O)C2O)C(O)C(O)C1O` (stereo not drawn), in assay [1], the activation was 14.5%. Also, the Potency result in assay [2] and in assay [3] was “inactive” each time.
In the case of `C=C(C(=O)O[C@H]1C/C(C)=C/CC/C(CO)=C/[C@H]2OC(=O)C(=C)[C@H]12)C(O)CO` (stereo partly drawn), the Potency in assay [1] was 18.6 µM (active). Besides, the Potency entry in assay [2] and in assay [3] was “inactive” throughout.
In the case of `CC(=O)N[C@H]1[C@H](O[C@H]2CC[C@@]3(C)C(CC[C@]4(C)C3CC=C3[C@@H]5CC(C)(C)CC[C@]5(C(=O)OC5OCC(O)C(O)C5O)CC[C@]34C)C2(C)C)O[C@H](COC2OC(C)C(O)C(OC3OC(C)C(O)C(O)C3O)C2O)[C@@H](O)[C@@H]1O` (stereo partly drawn), in assay [1], the activation was -26%. Further, the Potency entry in assay [2] and in assay [3] was “inactive” in each case.
Take `C=C1[C@H]2CCC3[C@]4(C)CCC[C@@](C)(C(=O)O)C4CC[C@]3(C2)[C@H]1OC(C)=O` (stereo partly drawn): the activation in assay [1] was -17.6%. The Potency entry in assay [2] and in assay [3] was “inactive” throughout.
Turning to `C[C@@H]1O[C@@H](O[C@H]2[C@H](O)[C@@H](C(=O)O)O[C@@H](O[C@H]3CC[C@@]4(C)C(CC[C@]5(C)C4CC=C4C6CC(C)(C)CC[C@]6(C(=O)O)CC[C@]45C)C3(C)C)[C@@H]2O[C@@H]2OC[C@@H](O)[C@H](O)[C@H]2O)[C@H](O)[C@H](O)[C@H]1O` (stereo partly drawn), in assay [1], the activation is 2.68%. The Potency result in assay [2] and in assay [3] was “inactive” throughout.
Regarding `Cn1ncnc1[C@@H]1c2n[nH]c(=O)c3cc(F)cc(c23)N[C@H]1c1ccc(F)cc1`, in assay [1], the activation is -7.14%. Moreover, the Potency entry in assay [2] and in assay [3] was “inactive” in each case.
For `C/C=C/C1OC2=C(C(=O)OC2(C)O)C(O)C1O` (stereo not drawn), the activation in assay [1] is 28.2%. Besides, the Potency result in assay [2] and in assay [3] was “inactive” each time.
Regarding `CC(C)C(N)C(=O)OCCOCn1cnc2c(=O)[nH]c(N)nc21` (stereo not drawn), in assay [1], the activation was 8.93%. Further, the Potency result in assay [2] and in assay [3] was “inactive” each time.
`CC(C)c1cc(-c2ccc(F)c3ccccc23)nc(N)n1`: in assay [1], the activation was -13.4%. The Potency entry in assay [2] and in assay [3] was “inactive” each time.
As to `CCn1nnnc1NCc1ccc(C(C)C)cc1`, the activation in assay [1] was 3%. In addition, the Potency entry in assay [2] and in assay [3] was “inactive” each time.
Turning to `CC1(C)OC(=O)C(OCC2CC2)=C1c1ccc(S(C)(=O)=O)cc1`, the activation in assay [1] is -2.33%. In addition, the Potency entry in assay [2] and in assay [3] was “inactive” throughout.
In the case of `C=C1C(=O)O[C@@H]2CC(C)=C([C@@H](C)CCCO)[C@@H](OC(=O)C(C)C)[C@H]12`, the activation in assay [1] is 14.3%. For the same compound, the Potency result in assay [2] and in assay [3] was “inactive” in each case.
For `COc1ccc([C@@]2(O)c3c(ccc(CC=C(C)C)c3O)NC(=O)[C@@H]2OC)cc1`, the activation in assay [1] is -19.1%. The Potency result in assay [2] and in assay [3] was “inactive” throughout.
Regarding `CC(=O)[C@@H]1C[C@H](C(C)(C)O[C@@H]2O[C@H](CO)[C@@H](O)[C@H](O)[C@H]2O)CC[C@@]2(CO)OC(=O)C[C@@H]12`, the activation in assay [1] was -6.11%. Moreover, the Potency entry in assay [2] and in assay [3] was “inactive” each time.
